# PubChem BioAssay
# Active and inactive are the calls of the source. Unless noted, no rule for the calls is given here.
# Legend:
# [1] = compound effects on lung adenocarcinoma cell viability – A549, calcein-AM fluorescence, 48 h, basal, profiling panel (AID 1162); conditions: higher = more signal; also: test concentration not given here
# [2] = compound effects on differentiated 3T3-L1 adipocyte viability – cell-based, 3T3-L1 adipocytes, calcein-AM fluorescence, 48 h, basal, profiling panel (AID 1163); conditions: 3T3-L1 adipocytes viability, higher = more signal; also: test concentration not given here
# [3] = compound effects on hepatocellular carcinoma cell viability – HepG2, calcein-AM fluorescence, 48 h, basal, profiling panel (AID 1164); conditions: higher = more signal; also: test concentration not given here
# [4] = compound effects on multiple myeloma cell viability – MM1S, calcein-AM fluorescence, 48 h, basal, profiling panel (AID 1165); conditions: higher = more signal; also: test concentration not given here
# [5] = calcein-AM signal in unstimulated myeloma cells – cell-based, calcein-AM fluorescence, 48 h, PK04 Diversity Set, profiling panel (AID 1166); conditions: RPMI8226 myeloma viability, higher = more signal;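 also: cells grown under basal conditions without added stimulus; test concentration not given here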
# [6] = JC-1 mitochondrial signal, unstimulated HepG2 cells – cell-based, JC-1 fluorescence, 24 h, 100 nL compound, profiling panel (AID 1167); conditions: HepG2 mitochondrial potential, higher = more signal; also: test concentration not given here
# [7] = JC-1 mitochondrial signal, unstimulated adipocytes – cell-based, JC-1 fluorescence, 3T3-L1 adipocytes, 24 h, 100 nL compound, profiling panel (AID 1168); conditions: JC-1 mitochondrial fluorescence, higher = more signal, called active from +8 up or from −8 down; also: test concentration not given here
# [8] = JC-1 mitochondrial signal, unstimulated myeloma cells – cell-based, JC-1 fluorescence, RPMI8226, 24 h, 100 nL compound, profiling panel (AID 1169); conditions: JC-1 mitochondrial potential fluorescence, higher = more signal; also: test concentration not given here
# [9] = JC-1 mitochondrial signal, unstimulated MM1S myeloma – cell-based, JC-1 fluorescence, 24 h, 100 nL compound, profiling panel (AID 1170); conditions: MM1S mitochondrial potential, higher = more signal; also: test concentration not given here
# [10] = resazurin metabolic signal in A549 cells – cell-based, resazurin fluorescence, 24 h, PK04 Diversity Set, profiling panel (AID 1171); conditions: A549 viability, higher = more signal, called active from +8 up or from −8 down; also: test concentration not given here
# [11] = resazurin metabolic signal in HepG2 cells – cell-based, resazurin fluorescence, 24 h, PK04 Diversity Set, profiling panel (AID 1172); conditions: HepG2 viability, higher = more signal; also: test concentration not given here
# [12] = budding yeast growth changes without added modifier – OD600, strain BY4716, 24 h, basal condition, primary screen (AID 1173); conditions: S. cerevisiae BY4716 growth, OD600, 24 h; higher = more signal, called active from +8 up or from −8 down
# [13] = viability profiling in MM1S myeloma cells – cell-based, resazurin fluorescence, basal, 24 h, PK04 Diversity Set, profiling panel (AID 1174); conditions: higher = more signal, called active from +8 up or from −8 down; also: test concentration not given here
# [14] = target: Dihydroorotate dehydrogenase (quinone), mitochondrial (Plasmodium falciparum (isolate 3D7)) (UniProt Q08210); experiment: inhibition of P. falciparum DHODH – biochemical, C-terminal His tag, absorbance 600 nm, primary screen (AID 1175); conditions: PfDHODH enzyme, DCIP absorbance 600 nm; higher = more signal, called active from +8 up or from −8 down;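 also: recombinant parasite enzyme with a five histidine tag at its C terminus; test concentration not given here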
# Chain of Dihydroorotate dehydrogenase (quinone), mitochondrial (Plasmodium falciparum (isolate 3D7)) (Q08210 whole entry, looked up): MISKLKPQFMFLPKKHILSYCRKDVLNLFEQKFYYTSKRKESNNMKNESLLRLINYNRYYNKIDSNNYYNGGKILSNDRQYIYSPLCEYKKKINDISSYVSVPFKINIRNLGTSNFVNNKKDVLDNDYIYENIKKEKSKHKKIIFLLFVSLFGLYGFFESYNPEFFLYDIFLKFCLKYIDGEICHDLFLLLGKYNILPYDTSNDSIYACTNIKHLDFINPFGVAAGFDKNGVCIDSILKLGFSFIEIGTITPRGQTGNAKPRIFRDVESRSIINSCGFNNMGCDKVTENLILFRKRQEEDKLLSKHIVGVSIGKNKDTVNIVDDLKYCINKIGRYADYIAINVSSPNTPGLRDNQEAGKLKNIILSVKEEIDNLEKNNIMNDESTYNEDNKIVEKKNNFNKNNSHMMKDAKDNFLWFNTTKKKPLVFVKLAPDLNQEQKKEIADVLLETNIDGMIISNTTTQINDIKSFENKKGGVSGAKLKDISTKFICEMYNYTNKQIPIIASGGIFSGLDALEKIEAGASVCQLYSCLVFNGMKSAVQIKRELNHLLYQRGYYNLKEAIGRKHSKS
# [15] = inhibition of PAO1 biofilm formation – strain PAO1, LB-PBS medium, absorbance 600 nm, primary screen (AID 1176); also: test concentration not given here; conditions: P. aeruginosa PAO1 growth/biofilm, A600, 12 h; higher = more signal
# [16] = growth modulation of vineyard yeast isolate – strain RM11-1a, OD600, basal, 24 h, primary screen (AID 1177);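 also: cultures grown under basal conditions with no added stressor; test concentration not given here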; conditions: S. cerevisiae RM11-1a growth, OD600, 24 h; higher = more signal, called active from +8 up or from −8 down
# [17] = growth of efflux-deficient E. coli DRC39 – strain DRC39, OD650, 24 h, E. coli filamentation inducers, primary screen (AID 1178);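 also: growth measured as culture turbidity by optical density at 650 nm; test concentration not given here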; conditions: E. coli DRC39 acrAB, higher = more signal, called active from +8 up or from −8 down
# [18] = growth of efflux-deficient E. coli DRC39 – strain DRC39, OD650, 48 h, E. coli filamentation inducers, primary screen (AID 1179);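 also: screen aims at cell division blockers that make cells filament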; conditions: E. coli DRC39 delta-acrAB growth, higher = more signal, called active from +8 up or from −8 down
# [19] = viability profiling in RPMI8226 myeloma cells – cell-based, resazurin fluorescence, basal, 24 h, PK04 Diversity Set, profiling panel (AID 1180); conditions: higher = more signal;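 also: RPMI8826 multiple myeloma cell line at 5000 cells per well; test concentration not given here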
# [20] = target: E3 ubiquitin-protein ligase XIAP (Homo sapiens) (UniProt P98170); experiment: small molecules binding XIAP protein – biophysical, small-molecule microarray, fluorescence 635 nm, primary screen (AID 1181); conditions: higher = more signal;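 also: score merges 667 nm emission and signal to noise over triplicate slides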
# Chain of E3 ubiquitin-protein ligase XIAP (Homo sapiens) (P98170 whole entry, looked up): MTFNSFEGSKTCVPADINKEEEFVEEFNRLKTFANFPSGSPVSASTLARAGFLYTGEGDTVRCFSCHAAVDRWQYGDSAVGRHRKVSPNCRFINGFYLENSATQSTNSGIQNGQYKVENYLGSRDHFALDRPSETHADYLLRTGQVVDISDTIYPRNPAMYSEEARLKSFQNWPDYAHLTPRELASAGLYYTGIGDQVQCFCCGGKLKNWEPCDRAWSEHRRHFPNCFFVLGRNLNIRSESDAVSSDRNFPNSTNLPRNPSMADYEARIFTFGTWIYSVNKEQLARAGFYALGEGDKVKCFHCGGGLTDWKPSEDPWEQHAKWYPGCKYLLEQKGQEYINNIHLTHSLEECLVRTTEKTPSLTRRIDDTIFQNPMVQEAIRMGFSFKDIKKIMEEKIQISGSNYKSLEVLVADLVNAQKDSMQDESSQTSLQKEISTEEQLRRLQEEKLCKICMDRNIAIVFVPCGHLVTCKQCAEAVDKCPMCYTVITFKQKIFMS
Compound,z-score [1],z-score [2],z-score [3],z-score [4],z-score [5],z-score [6],z-score [7],z-score [8],z-score [9],z-score [10],z-score [11],z-score [12],z-score [13],composite z-score [14],z-score [15],z-score [16],z-score [17],z-score [18],z-score [19],composite z-score [20]
[N-]=[N+]=Nc1ccccc1[C@@H]1OC(c2ccc(OCCCO)cc2)=N[C@]1(CCS(=O)(=O)c1ccccc1)C(=O)O,0.926,-0.149,0.846,-0.57,-1.47,-3.18,-1.07 (inactive),-0.373,-1.17,0.343 (inactive),0.97,-0.14 (inactive),-0.3 (inactive),-23.4 (active),-0.884 (inactive),0.82 (inactive),0.277 (inactive),0.82 (inactive),0.205,0.125
C=CC[C@@]1(C(=O)OC)N=C(c2ccc(OCCCO)cc2)O[C@@H]1c1ccccc1CN=[N+]=[N-],-0.817,0.358,-1.13,-2.7,-3.17,0.195,1.31 (inactive),-0.969,-0.949,-1.19 (inactive),1.09,-12.3 (active),-1.72 (inactive),-0.509 (inactive),-0.347 (inactive),-0.712 (inactive),0.419 (inactive),0.967 (inactive),-0.494,-0.0868
COCCCNC(=O)[C@@]1(C)c2ccccc2C(=O)N(Cc2ccccc2)[C@H]1c1ccc(CO)cc1,0.587,0.928,-0.0853,-0.174,-2.12,0.548,-1.39 (inactive),-0.648,-0.514,0.22 (inactive),-0.0127,-0.552 (inactive),0.392 (inactive),-0.121 (inactive),0.745 (inactive),-0.755 (inactive),-0.157 (inactive),-0.275 (inactive),-0.153,-0.0304
Cc1ccc(S[C@]2(C(=O)NCCCN(C)C)CC(=O)N(C(C)C)[C@@H]2c2ccc(CO)cc2I)cc1,2.16,-0.054,0.498,-3.07,-1.37,2.47,1.06 (inactive),-0.423,-2.32,0.505 (inactive),0.533,-3.52 (inactive),-3.69 (inactive),-0.0857 (inactive),0.668 (inactive),-1.31 (inactive),0.847 (inactive),1.52 (inactive),-2.67,-0.145
[N-]=[N+]=Nc1ccccc1[C@@H]1OC(c2ccc(OCCCO)cc2)=N[C@]1(CCS(=O)(=O)c1ccccc1)C(=O)N1CCCCC1,-0.564,-0.56,-0.0675,-0.92,-0.739,-0.827,0.0238 (inactive),-0.881,-0.923,-0.127 (inactive),-0.644,1.69 (inactive),-1.66 (inactive),1.06 (inactive),0.687 (inactive),2.08 (inactive),-0.0955 (inactive),-0.933 (inactive),-1.81,-0.202
CCCNC(=O)[C@@]1(C)c2ccccc2C(=O)N(Cc2cc(F)cc(C(F)(F)F)c2)[C@H]1c1ccc(CO)cc1,-0.575,0.237,-0.14,-0.0049,1.18,2.08,0.224 (inactive),0.795,-0.749,1.79 (inactive),1.08,-0.769 (inactive),1.16 (inactive),0.134 (inactive),-0.164 (inactive),0.196 (inactive),0.249 (inactive),0.113 (inactive),1.63,-0.181
CC1(C)C(=O)C(c2ccccc2)=C2CN3C(=O)N(CCc4ccccc4)C(=O)C3(Cc3ccccc3)C=C21 (stereo not given),-0.739,-0.295,0.54,-0.0119,0.0826,0.000299,-0.385 (inactive),-0.871,-1.52,0.199 (inactive),-0.752,1.4 (inactive),-1.22 (inactive),0.362 (inactive),0.784 (inactive),2.07 (inactive),0.0474 (inactive),0.222 (inactive),-0.562,0.237
C/C=C/[C@H](CCn1cc([C@H](O)c2ccccc2)nn1)[Si](C)(C)c1ccc(OC)cc1,-0.0186,-0.358,-0.689,-1.58,-1.43,-1.4,0.644 (inactive),-0.569,-0.629,0.22 (inactive),0.0881,-0.289 (inactive),0.183 (inactive),-0.393 (inactive),0.626 (inactive),0.15 (inactive),0.265 (inactive),-0.0867 (inactive),-0.187,-0.0936
COC(=O)[C@@]1(Cc2ccc(F)cc2)[C@H]2c3cc(C(=O)N(C)C)n(CCCNc4ccc(C(F)(F)F)cc4Cl)c3C[C@H]2CN1C(=O)c1ccccc1,-1.34,-0.851,-0.136,-0.84,-4.32,2.61,0.391 (inactive),-0.777,-2.12,-1.85 (inactive),-0.591,1.28 (inactive),-1.98 (inactive),-0.0269 (inactive),0.439 (inactive),0.482 (inactive),-0.0949 (inactive),0.29 (inactive),-3.88,0.143
